From PubChem BioAssay come the findings set out here.

A number with no mark means an inactive call. For part of these data: Entries with a potency or affinity are not part of this list. Calls of active or inactive are those of the source. Unless noted, how the calls were made is not given here.

Experiment [1] is described as follows: antimalarial activity against Dd2 strain (AID 2302;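 active means growth inhibition above 50% at the single 2 µM test dose, taken to imply half-maximal potency below 2 µM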;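 further: 0% = DMSO untreated growth and 100% = chloroquine plus artemisinin killed control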). The note with it: P. falciparum Dd2 in RBCs, LDH growth readout, 72 h; at 2 µM; stronger effect = higher value.
Experiment [2] in a line: HepG2 cytotoxicity, primary screen, cytotoxicity control for P. falciparum antimalarial project, cell-based, ATP luminescence (AID 2303;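 active means inhibition above 50%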;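 further: 0% = DMSO wells and 100% = digitonin-killed cells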). The note with it: HepG2 viability, 24-48 h, at 10 µM, stronger effect = higher value.
The target of experiment [3] is L-lactate dehydrogenase (Plasmodium falciparum (isolate CDC / Honduras)) (UniProt Q27743). Nature of the experiment: PfLDH activity inhibition – cell lysate, 3D7 strain, counter-screen for P. falciparum growth inhibition project (AID 2304).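 Further: 0% = vehicle and 100% = reference inhibitor.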 The note with it: P. falciparum 3D7 crude extract, LDH APAD/NBT absorbance; at 2 µM; stronger effect = higher value. For orientation: A counterscreen serves to expose hits that act by an unwanted route or on another target.

Experiment [4] can be described thus: inhibition of 3D7 malaria parasite growth – strain 3D7 (AID 2306).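 Further: 0% = DMSO wells and 100% = chloroquine plus artemisinin control wells.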 The conditions noted are these: P. falciparum 3D7 erythrocytic growth, LDH absorbance, 72 h; at 2 µM; stronger effect = higher value.
The target in experiment [5] is Calcium-dependent protein kinase 1 (Plasmodium falciparum (isolate 3D7)) (UniProt P62344). Nature of the experiment: PfCDPK1 kinase inhibitors, biochemical, TCAMS library (AID 1159585; cut-off not given, nearly all actives have IC50 up to about 0.98 µM;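 further: inhibitors leave more ATP so luminescence rises with inhibition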). The conditions noted are these: recombinant PfCDPK1, Kinase-Glo ATP depletion luminescence.
Experiment [6] addresses Plasmodium falciparum protein kinase 6 (PK6, PF3D7_1337100) (UniProt Q8IDW1). Nature of the experiment: PfPK6 kinase inhibitors, biochemical, TCAMS library (AID 1159586). The note with it: recombinant PfPK6, Kinase-Glo ATP depletion luminescence. For orientation: Kinase-Glo reads ATP consumption through a luciferase reaction.
Experiment [7] has as its target Protein kinase 7 (PK7), Plasmodium falciparum 3D7 (PF3D7_0213400) (UniProt Q7YTF7). Nature of the experiment: inhibition of Plasmodium PK7 catalytic activity – biochemical, TCAMS antimalarial set, Kinase-Glo luminescence (AID 1159587). The conditions noted are these: recombinant PfPK7, Kinase-Glo ATP depletion luminescence.
For experiment [8], the target named is Calcium-dependent protein kinase 4 (Plasmodium falciparum (isolate 3D7)) (UniProt Q8IBS5). Nature of the experiment: PfCDPK4 kinase inhibitors, biochemical, TCAMS library (AID 1159588; cut-off not given, nearly all actives have IC50 up to about 0.91 µM). The conditions noted are these: recombinant PfCDPK4, Kinase-Glo ATP depletion luminescence.
Chain of Calcium-dependent protein kinase 4 (Plasmodium falciparum (isolate 3D7)) (Q8IBS5 whole entry, looked up): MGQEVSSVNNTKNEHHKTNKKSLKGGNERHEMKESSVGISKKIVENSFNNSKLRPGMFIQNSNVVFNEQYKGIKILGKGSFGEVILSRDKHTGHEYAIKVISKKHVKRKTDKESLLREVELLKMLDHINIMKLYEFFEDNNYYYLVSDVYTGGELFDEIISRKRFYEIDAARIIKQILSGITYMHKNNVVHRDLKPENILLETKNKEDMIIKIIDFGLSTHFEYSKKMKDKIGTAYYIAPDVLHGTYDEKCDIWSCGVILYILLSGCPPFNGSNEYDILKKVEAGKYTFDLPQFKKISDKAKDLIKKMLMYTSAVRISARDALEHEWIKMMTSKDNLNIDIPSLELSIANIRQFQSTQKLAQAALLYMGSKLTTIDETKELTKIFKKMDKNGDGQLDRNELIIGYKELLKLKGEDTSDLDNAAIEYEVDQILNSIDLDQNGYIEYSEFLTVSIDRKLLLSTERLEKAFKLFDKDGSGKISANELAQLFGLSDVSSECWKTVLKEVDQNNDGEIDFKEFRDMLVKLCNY

Chain of Protein kinase 7 (PK7), Plasmodium falciparum 3D7 (PF3D7_0213400) (Q7YTF7 1-343): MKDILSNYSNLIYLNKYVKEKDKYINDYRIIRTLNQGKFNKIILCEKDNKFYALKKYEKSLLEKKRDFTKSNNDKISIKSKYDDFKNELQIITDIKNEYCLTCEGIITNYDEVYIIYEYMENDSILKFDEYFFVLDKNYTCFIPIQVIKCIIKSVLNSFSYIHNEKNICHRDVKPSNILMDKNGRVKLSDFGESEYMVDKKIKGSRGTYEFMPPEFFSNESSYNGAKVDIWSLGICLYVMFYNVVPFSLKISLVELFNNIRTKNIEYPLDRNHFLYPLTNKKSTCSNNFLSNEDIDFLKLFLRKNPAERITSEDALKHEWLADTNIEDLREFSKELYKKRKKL
Chain of L-lactate dehydrogenase (Plasmodium falciparum (isolate CDC / Honduras)) (Q27743 whole entry, looked up): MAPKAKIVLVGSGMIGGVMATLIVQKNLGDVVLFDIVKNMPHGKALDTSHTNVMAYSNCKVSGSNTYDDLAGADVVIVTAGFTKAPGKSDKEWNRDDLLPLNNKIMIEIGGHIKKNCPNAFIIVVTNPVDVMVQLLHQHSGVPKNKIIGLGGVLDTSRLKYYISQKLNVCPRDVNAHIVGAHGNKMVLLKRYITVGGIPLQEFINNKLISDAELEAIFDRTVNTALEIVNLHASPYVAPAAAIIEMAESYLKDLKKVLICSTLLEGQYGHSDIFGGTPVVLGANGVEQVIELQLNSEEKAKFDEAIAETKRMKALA
Chain of Plasmodium falciparum protein kinase 6 (PK6, PF3D7_1337100) (Q8IDW1 1-305): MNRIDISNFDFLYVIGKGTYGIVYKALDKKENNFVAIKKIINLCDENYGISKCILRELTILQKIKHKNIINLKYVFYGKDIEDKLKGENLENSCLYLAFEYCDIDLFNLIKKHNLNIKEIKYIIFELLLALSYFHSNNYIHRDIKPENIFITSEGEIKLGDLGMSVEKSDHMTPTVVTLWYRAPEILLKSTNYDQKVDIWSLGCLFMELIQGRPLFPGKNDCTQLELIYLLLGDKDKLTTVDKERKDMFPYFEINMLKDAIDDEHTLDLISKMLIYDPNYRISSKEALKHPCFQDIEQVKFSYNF
Chain of Calcium-dependent protein kinase 1 (Plasmodium falciparum (isolate 3D7)) (P62344 whole entry, looked up): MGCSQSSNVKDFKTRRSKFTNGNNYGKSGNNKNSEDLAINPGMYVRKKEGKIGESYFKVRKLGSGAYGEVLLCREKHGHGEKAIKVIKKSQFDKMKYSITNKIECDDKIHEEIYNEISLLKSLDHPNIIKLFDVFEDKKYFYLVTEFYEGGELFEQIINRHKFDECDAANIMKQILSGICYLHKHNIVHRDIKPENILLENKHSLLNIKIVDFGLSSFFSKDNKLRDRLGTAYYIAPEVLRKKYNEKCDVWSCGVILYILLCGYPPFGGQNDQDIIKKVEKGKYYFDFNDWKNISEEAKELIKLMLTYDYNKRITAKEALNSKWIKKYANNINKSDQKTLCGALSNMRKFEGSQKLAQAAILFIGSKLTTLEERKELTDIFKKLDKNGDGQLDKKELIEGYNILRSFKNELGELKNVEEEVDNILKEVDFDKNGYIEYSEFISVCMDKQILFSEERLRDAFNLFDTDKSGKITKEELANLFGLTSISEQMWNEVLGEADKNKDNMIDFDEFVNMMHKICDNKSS

Turning to `CC(C)CCN(Cc1cncn1Cc1cccc(C(F)(F)F)c1)C(=O)c1ccccc1C#N`, the growth inhibition in experiment [1] was 96% (active); in experiment [4], 99% (active). The values for the inhibition in experiment [2] and in experiment [3] were -4% and -2%, respectively. The outcome in experiment [5], in experiment [6], in experiment [7] and in experiment [8] was inactive.

Take `Nc1nccc2ccc(-c3ccnc(NCc4cccnc4)n3)cc12`: the growth inhibition is 95% (active) in experiment [1] and 101% (active) in experiment [4]. Also, the inhibition – broadly, the relative decrease from the control value, in per cent – in experiment [2] is 11%; in experiment [3], -3%. Moreover, the outcome in experiment [5], in experiment [6], in experiment [7] and in experiment [8] was inactive.

On to `CN(C)CCCNc1ncnc2c1[nH]c1ccc(F)cc12`, for which the growth inhibition was -1% in experiment [1] and 100% (active) in experiment [4]. The inhibition was 14% in experiment [2] and 1% in experiment [3]. For the same molecule, the result in experiment [5], in experiment [6], in experiment [7] and in experiment [8] was inactive.

With `FC(F)(F)c1ccc2nc(-c3cccc(-c4cccc(CNCC5CCCO5)c4)c3)[nH]c2c1` (centres undefined), the growth inhibition in experiment [1] is 96% (active); in experiment [4] it was 100% (active). In addition, the inhibition in experiment [2] is 23%; in experiment [3], -2%. The outcome in experiment [5], in experiment [6], in experiment [7] and in experiment [8] was inactive.

As for `COc1ccc(C#Cc2ccc(-c3c(C)[nH]c(C)c(Cl)c3=O)cc2)cc1`, the growth inhibition in experiment [1] and in experiment [4] was 97% (active) in each case. The inhibition in experiment [2] was -6%; in experiment [3], 2%. Moreover, the result in experiment [5], in experiment [6], in experiment [7] and in experiment [8] was inactive.

Regarding `COc1ccccc1Nc1nc(C)cc(NCc2ccc(-n3ccnc3)cc2)n1`, the growth inhibition was 10% in experiment [1] and 90% (active) in experiment [4]. Besides, the values for the inhibition in experiment [2] and in experiment [3] were 5% and -2%, respectively. In addition, the result in experiment [5], in experiment [6], in experiment [7] and in experiment [8] was inactive.

With `CCOc1ccc(C(C)NC(=O)c2ccc(OC)c(Br)c2)cc1OCC` (centres undefined), the growth inhibition in experiment [1] and in experiment [4] was 100% (active) throughout. In addition, the inhibition was 9% in experiment [2] and 2% in experiment [3]. The outcome in experiment [5], in experiment [6], in experiment [7] and in experiment [8] was inactive.

As for `CC(C)C[C@@H](/C=N/N1CCNC1=O)NC(=O)[C@H](CC(C)C)NC(=O)c1ccc(OCCN2CCOCC2)cc1`, the growth inhibition in experiment [1] was 89% (active); in experiment [4], 97% (active). Moreover, the inhibition was 21% in experiment [2] and -4% in experiment [3]. The outcome in experiment [5], in experiment [6], in experiment [7] and in experiment [8] was inactive.

For `OCC1CCN(Cc2ccc(-c3ccc(-c4nc5ccc(C(F)(F)F)cc5[nH]4)s3)cc2)CC1`, the growth inhibition is 90% (active) in experiment [1] and 102% (active) in experiment [4]. Moreover, the inhibition in experiment [2] was 35%; in experiment [3] it was -2%. For the same molecule, the result in experiment [5], in experiment [6], in experiment [7] and in experiment [8] was inactive.

Regarding `O=C(Nc1ccc(-c2nc3ccccc3[nH]2)cc1)C1CCN(Cc2cccc(F)c2F)CC1`, the values for the growth inhibition in experiment [1] and in experiment [4] were 51% (active) and 97% (active), respectively. Also, the figures for the inhibition in experiment [2] and in experiment [3] were 23% and 2%, respectively. Also, the result in experiment [5], in experiment [6], in experiment [7] and in experiment [8] was inactive.

Regarding `COc1cc2nc(-c3ccc(Br)cc3)cc(N)c2cc1OC`, the growth inhibition is 69% (active) in experiment [1] and 98% (active) in experiment [4]. The inhibition is 90% (active) in experiment [2] and -3% in experiment [3]. Moreover, the outcome in experiment [5], in experiment [6], in experiment [7] and in experiment [8] was inactive.

`CN1CCN(c2cc(NC(=O)c3ccc(-c4ccc(Cl)cc4)cc3)ccc2Cl)CC1`: the growth inhibition in experiment [1] is 33%; in experiment [4] it was 99% (active). Moreover, the inhibition in experiment [2] was 30%; in experiment [3] it was -2%. Also, the result in experiment [5], in experiment [6], in experiment [7] and in experiment [8] was inactive.

Take `O=C1Nc2cccc3c2C1(CCCN1CCC(c2c[nH]c4cc(C(F)(F)F)ccc24)CC1)CCC3` (centres undefined): the growth inhibition in experiment [1] is 37%; in experiment [4], 89% (active). For the same molecule, the inhibition was 91% (active) in experiment [2] and -2% in experiment [3]. The result in experiment [5], in experiment [6], in experiment [7] and in experiment [8] was inactive.

In the case of `CCn1ccc2c(N3CCCS3(=O)=O)cc(C(=O)N[C@@H](Cc3ccccc3)[C@H](O)CNC(C)(C)CCCC(C)C)cc21`, the growth inhibition in experiment [1] was 98% (active); in experiment [4] it was 97% (active). Further, the inhibition in experiment [2] is 8%; in experiment [3], 0%. Besides, the outcome in experiment [5], in experiment [6], in experiment [7] and in experiment [8] was inactive.

`O=C(Nc1cccc(CN2CCCN(CCc3ccccc3)CC2)c1)c1cc2ccccc2s1`: the growth inhibition in experiment [1] was 39%; in experiment [4], 93% (active). The inhibition was 37% in experiment [2] and 4% in experiment [3]. The result in experiment [5], in experiment [6], in experiment [7] and in experiment [8] was inactive.

For `COc1cc(-c2[nH]c(-c3ccc(OCCN(C)C)cc3)cc2-c2ccncc2)ccc1Cl`, the results for the growth inhibition in experiment [1] and in experiment [4] were 33% and 93% (active), respectively. The inhibition in experiment [2] was 3%; in experiment [3], 1%. The outcome in experiment [5], in experiment [6], in experiment [7] and in experiment [8] was inactive.

Consider `CCCCNCc1ccc(-c2nc(CN(Cc3ccc(Cl)c(Cl)c3)S(=O)(=O)c3ccc(NC(C)=O)cc3)cs2)cc1`, for which the values for the growth inhibition in experiment [1] and in experiment [4] were 20% and 96% (active), respectively. The results for the inhibition in experiment [2] and in experiment [3] were 30% and 5%, respectively. In addition, the result in experiment [5], in experiment [6], in experiment [7] and in experiment [8] was inactive.

Regarding `O=C(Nc1ccc(Cn2nc(Cl)c(N3CCNCC3)cc2=O)cc1)Nc1ccc(-c2ccccc2)cc1`, the growth inhibition in experiment [1] is 49%; in experiment [4], 97% (active). The inhibition in experiment [2] was 99% (active); in experiment [3] it was -3%. In addition, the outcome in experiment [5], in experiment [6], in experiment [7] and in experiment [8] was inactive.
